Screening data as filed in PubChem.
Hits are enriched below; roughly 3.5% of the tested compounds scored in any of these assays.
FBW7 activator – FBW7 E3 ligase activators, primary screen, biochemical, AlphaScreen, human; F-box/WD repeat-containing protein 7 (Homo sapiens), Q969H0; AlphaScreen FBW7–phospho-cyclin E peptide binding, activator screen; normalized activity (activation), % at 26.1 µM; 650,000 tested, 0.13% active; AID 1259310, 2017; in the data active means normalized activity above about 1.9%;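 further: purified mutant Fbw7 with reduced substrate affinity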
MITF primary – MITF inhibitors, primary screen, biochemical, AlphaScreen, human. 650,000 tested, 0.91% active. Microphthalmia-associated transcription factor (Homo sapiens), O75030. inhibition, % at 2.6 µM. AlphaScreen MITF homodimerization, bead proximity signal; in the data active means inhibition above about 50%;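 further: 0% = vehicle wells with protein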
GPR151 activ – activators of human GPR151, primary screen, cell-based, PathHunter beta-arrestin, luminescence; G-protein coupled receptor 151 (Homo sapiens), Q8TDV0; PathHunter beta-arrestin GPR151 cells; activation, % at 11.2 µM; 650,000 tested, 1% active; AID 1508602, 2020; in the data active means activation above about 4.9%;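 further: 0% = median of compound wells and 100% = cells with positive control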
Target sequence (Q8TDV0 whole entry, looked up): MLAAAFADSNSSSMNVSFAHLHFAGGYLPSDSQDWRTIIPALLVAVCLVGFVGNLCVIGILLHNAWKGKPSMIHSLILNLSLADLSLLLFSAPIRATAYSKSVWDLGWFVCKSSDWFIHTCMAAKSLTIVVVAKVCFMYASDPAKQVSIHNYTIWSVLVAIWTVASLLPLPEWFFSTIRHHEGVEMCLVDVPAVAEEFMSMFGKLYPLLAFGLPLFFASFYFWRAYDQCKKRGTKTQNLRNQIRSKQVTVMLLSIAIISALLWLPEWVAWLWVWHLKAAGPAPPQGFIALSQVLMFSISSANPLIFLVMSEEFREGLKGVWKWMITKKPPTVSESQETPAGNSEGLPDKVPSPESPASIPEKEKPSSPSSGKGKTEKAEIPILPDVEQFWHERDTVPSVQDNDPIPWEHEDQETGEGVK
TEAD-YAP block – TEAD-YAP interaction inhibition, primary screen, TEAD-YAP interaction inhibitor project, luminescence, HEK-TIYL cells | TEAD-Gal4/YAP UAS-luciferase luminescence | inhibition, % at 9.12 µM | 640,000 tested, 1.4% active; in the data active means inhibition above about 32%;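 further: 0% = median of test compound wells and 100% = reference inhibitor wells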
MITF inh conf – MITF inhibitors, retest of hits, confirmation, biochemical, AlphaScreen, triplicate. shares compounds with MITF primary. 4,700 tested, 16% active. AlphaScreen MITF homodimerization, biotin/His-MITF beads. inhibition, % at 2.6 µM;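 active means inhibition above a cutoff derived from the DMSO control wells, cut at about 28% in these data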;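 further: 0% = MITF dimer wells with DMSO only; inhibitors lower the bead chemiluminescence by keeping MITF from dimerizing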
AlphaScreen DR – AlphaScreen optical interference compounds, dose response, counter-screen, biochemical, HTS; 480 tested, 6% active; AID 1259373, 2018; AlphaScreen optical interference counterscreen, cell-free; IC50, µM; shares compounds with MITF primary; call rule not given here
AlphaScreen intf2 – AlphaScreen optical interference compounds, counter-screen for MITF inhibitor project, biochemical, triplicate; LysRS AlphaScreen counterscreen, signal interference; shares compounds with MITF primary; 4,700 tested, 7.6% active; inhibition, % at 2.6 µM; AID 1259376, 2018;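 active means inhibition above a cutoff derived from the DMSO control wells, cut at about 30% in these data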
* hit, by the source's call; / = no result given.

SMILES	FBW7 activator	MITF primary	GPR151 activ	TEAD-YAP block	MITF inh conf	AlphaScreen intf2	others
Cc1ccccc1CN1CCN(Cc2ccccc2[N+](=O)[O-])CC1	0	61*	0	-7	2	-3
CC(C)(C)n1cc(C(=O)c2ccccc2O)cn1	0	9	1	-35	/	/
C[C@H]1OC[C@@H](C[N+](C)(C)C)O1	0	3	-1	2	/	/
CCOc1ccc(C(CN)CC(=O)O)cc1OCC (stereo not drawn)	0	5	0	11	/	/
COc1ccc2cc(C(=O)O)n(Cc3ccccc3)c2c1	1	10	-1	5	/	/
COc1ccccc1CN1CCN(Cc2ccc(F)cc2)CC1	0	81*	-1	-5	6	18
COc1ccccc1CN1CCN(Cc2ccc(Cl)cc2)CC1	0	73*	0	-6	8	10
O=c1c2ccccc2nc(/C=C/c2ccccc2)n1-c1ccccc1	0	6	0	-4	/	/
O=C(NCc1cccs1)c1ccc(N2CC3CC(C2)c2cccc(=O)n2C3)c([N+](=O)[O-])c1 (stereo not drawn)	0	-2	-1	8	/	/
CCN(CC)S(=O)(=O)c1ccc(NC(=O)CCc2nc(C3=CCN(C)CC3)no2)cc1	0	83*	-2	12	94*	66*
COc1cccc(CN2CCN(Cc3ccc(F)cc3)CC2)c1	0	72*	-1	-18	10	14
CNC1(c2nnnn2-c2cccc(C(F)(F)F)c2)CCC(C(C)(C)C)CC1 (stereo not drawn)	0	8	-1	1	/	/
COc1ccc(/C=C/c2cc(O)cc(O)c2)cc1	0	-3	-6	92*	/	/
CN(C)[C@@H]1C(=O)C(C(N)=O)=C(O)[C@@]2(O)C(=O)C3=C(O)c4c(O)cccc4[C@@](C)(O)[C@H]3C[C@@H]12	0	11	0	-16	/	/
O=C1CSC(c2cccc([N+](=O)[O-])c2)c2c(-c3ccccc3)nn(-c3ccccc3)c2N1 (stereo not drawn)	0	3	1	3	/	/
CCCOc1ccc(/C=C(/C)[N+](=O)[O-])cc1OC	0	-14	-1	37*	/	/
O=C(c1ccc2c(c1)OCCOCCOCCO2)N1CC2CC(C1)c1cccc(=O)n1C2 (stereo not drawn)	0	0	1	5	/	/
CCc1ccc(NC(=O)CCc2nc(C3=CCN(C)CC3)no2)cc1	1	65*	-2	6	48*	19	AlphaScreen DR=>6.5
O=C(O)c1ccc(N2CC3CC(C2)c2cccc(=O)n2C3)c([N+](=O)[O-])c1 (stereo not drawn)	0	2	0	-19	/	/
O=C(Cc1ccccc1)N1CCN(Cc2ccccc2Cl)CC1	0	57*	1	13	-6	0
CN1C(=O)C(=Cc2cn(CCOc3ccccc3)c3ccccc23)C(=O)N(C)C1=O	0	11	2	-7	/	/
COc1cc(CN2CCN(Cc3ccccc3)CC2)ccc1O	0	41	-2	0	/	/
CCC(C)N1CCN(Cc2ccc3c(c2)OCO3)CC1 (stereo not drawn)	1	71*	-1	-1	0	0
O=C(COc1ccc(Cl)cc1)N1CCN(Cc2ccccc2F)CC1	0	60*	4	1	7	1
CCOC(=O)C1C2NC(=S)N(c3ccc(C)cc3)C1(C)Oc1c(OCC)cccc12 (stereo not drawn)	-1	53*	0	-17	41*	26
SMILES	FBW7 activator	MITF primary	GPR151 activ	TEAD-YAP block	MITF inh conf	AlphaScreen intf2	others
Fc1cccc(CN2CCN(Cc3ccccc3Cl)CC2)c1	0	78*	-1	-9	-8	-4
CCOC(=O)N1CCC(NC(=O)CCc2nc(C3=CCN(C)CC3)no2)CC1	0	53*	-1	7	35*	15	AlphaScreen DR=>6.5
Cc1ccccc1CN1CCN(Cc2cccc(F)c2)CC1	0	80*	0	-1	10	15
CCOc1ccc(-c2nc(CSCC(=O)N3CCC4(CC3)OCCO4)c(C)o2)cc1	0	-2	1	53*	/	/
Cn1cccc1/C=C1/C(=O)NC(=S)N(c2ccc(Cl)cc2)C1=O	0	21	-2	1	/	/
Cc1nc2scc(C)n2c1C=C(C#N)C#N	0	1	-1	1	/	/
COc1ccc(CN2CCN(C(=O)COc3ccc(Cl)cc3)CC2)cc1OCc1ccccc1	0	59*	1	9	3	11
CC(C)N1CCN(Cc2ccccc2Cl)CC1	0	73*	1	5	-12	-2
[O-][n+]1onc2c3ncnc3c3c(non3O)c21	0	-2	-2	2	/	/
CCOc1cccc(C(O)CNC)c1 (stereo not drawn)	0	-4	0	8	/	/
CC1(C)CC2CC(C)(CN2CCC#N)C1 (stereo not drawn)	0	53*	0	2	-12	-9
CNC(=O)Oc1cc([N+](=O)[O-])cc2cccnc12	-1	96*	-1	74*	/	/
Nc1nonc1-c1nonc1N	0	13	0	6	/	/
CC(C)[C@]12O[C@H]1[C@@H]1O[C@]13[C@]1(O[C@H]1C[C@H]1C4=C(CC[C@@]13C)C(=O)OC4)[C@@H]2O	0	3	1	90*	/	/
CCC1(C(=O)c2ccc(Cl)cc2)C2c3cc(Br)ccc3OC(=O)C21C(=O)OCCC(C)C (stereo not drawn)	0	0	-2	2	/	/
CC(C)N1CC=C(c2c[nH]c3ccccc23)CC1	0	4	0	37*	/	/
CCn1c2ccccc2c2cc(CN3CCN(C)CC3)ccc21	0	63*	0	4	14	13
CC(=O)c1ccc(OC(=O)N(C)c2ccccc2)cc1	0	-6	0	-41	/	/
Fc1ccc(CN2CCN(Cc3cccc(F)c3)CC2)cc1	0	45	-1	-2	/	/
CC1CCN(Cc2ccc(NC(=O)CCc3nc(C4=CCN(C)CC4)no3)cc2)CC1	3.9*	50	2	8	/	/
COc1ccc(-n2c(/C=C/c3ccccc3Cl)nc3ccccc3c2=O)cc1	0	1	1	1	/	/
O=C(CC(=O)N1CC2CC(C1)c1cccc(=O)n1C2)c1ccccc1 (stereo not drawn)	1	9	-1	4	/	/
Cc1cccc(CN2CCN(Cc3ccccc3[N+](=O)[O-])CC2)c1	0	64*	4	-4	13	-2
Fc1ccc(CN2CCc3nc4ccncc4cc3C2)cc1	0	-4	0	-1	/	/
